# From PubChem BioAssay
# An excerpt weighted towards active compounds, which were near 5.2% of everything screened.
# Tau fibril FP – qHTS for Inhibitors of Tau Fibril Formation, Fluorescence Polarization | Microtubule-associated protein tau (Homo sapiens), P10636 | K18 P301L tau heparin fibrillization, Alexa594 FP, 6 h | Potency, µM (series often up to 57.7 µM), for the others: at the highest dose activity, negative = inhibition, usual class: inhibitors | actives 0.39% (n = 280,000); also: potency is read from the fitted curve at half-maximal effect; nearly all actives have a fitted effect of over 55% in size
# Target sequence (P10636 561-689 P618L limits assumed): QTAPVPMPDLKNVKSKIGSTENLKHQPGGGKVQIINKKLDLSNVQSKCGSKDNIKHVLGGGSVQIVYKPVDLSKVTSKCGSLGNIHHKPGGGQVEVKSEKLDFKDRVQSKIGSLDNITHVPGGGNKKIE
#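 Heparin (20 uM) drove fibril formation of recombinant tau K18 P301L, 15 uM unlabeled with 0.24 uM Alexa 594 label, for 6 hr at 37 C in 100 mM sodium acetate pH 7. Fluorescence polarization (555/632 nm) read 1 hr after 30 uM ThT.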
# Tau fluor counter – Counterscreen qHTS for Inhibitors of Tau Fibril Formation, Fluorescence Polarization | tau K18 P301L Alexa594 fluorescence, heparin fibrillization | Potency, µM (top dose mostly 57.7 µM), without a hit: at the top dose activity change, negative = decrease | actives 0.93% (n = 280,000); also: potency is read from the fitted curve at half-maximal effect; nearly all actives have a fitted effect of over 55% in size
#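 Human K18 P301L tau (15 uM unlabeled plus 0.24 uM Alexa 594-labeled, final) in 100 mM sodium acetate pH 7 was mixed with compound and 20 uM heparin and incubated 6 hr at 37 C.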
# Coupling enz – qHTS Assay for Inhibitors of Fructose-1,6-bisphosphate Aldolase from Giardia Lamblia: Coupling assay counterscreen | coupling enzyme system counterscreen, AmpLite Red fluorescence | activity change, negative = inhibition, % at 58.2 µM, hits read low | actives 0.67% (n = 290,000) | AID 2472, 2010; in the data active = activity change below about -30%
#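 Counterscreen of the coupled detection system alone, without aldolase: glyceraldehyde-3-phosphate coupling enzymes plus AmpLite Red readout. Compounds at 57.5 uM final, 10 min RT preincubation, 20 min RT reaction, fluorescence 525/598 nm.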
# Sfp inh – qHTS Assay for Inhibitors of Bacillus subtilis Sfp phosphopantetheinyl transferase (PPTase). 4'-phosphopantetheinyl transferase ffp (Bacillus subtilis), Q9F4F7. Biochemical Sfp PPTase activity, qHTS. Potency, µM, without a hit: largest response in the series, negative = inhibition, hits mostly inhibitors. actives 3.5% (n = 310,000);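 also: the enzyme is Sfp with the accession as filed and its product quenches rhodamine fluorescence; potency is read from the fitted curve at half-maximal effect; 0% = enzyme reaction without inhibitor and -100% = no enzyme wells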
#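 Fluorescence-quenching assay: 15 nM Sfp-PPTase preincubated 15 min at room temperature with compound, then 5 uM rhodamine-CoA and 12.5 uM BHQ-2-labelled YbbR peptide added. Fluorescence (ex 525/em 598 nm) read at start and after 30 min; difference gives rate.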
# Tau ThT inhib – qHTS for Inhibitors of Tau Fibril Formation, Thioflavin T Binding | Microtubule-associated protein tau (Homo sapiens), P10636 | actives 2.1% (n = 270,000) | Potency, µM (highest dose often 57.4 µM), for the others: at the highest dose activity, negative = inhibition, most hits filed as inhibitors | recombinant tau K18 P301L (four-repeat tau fragment), heparin-induced fibrillization, ThT fluorescence; also: potency is read from the fitted curve at half-maximal effect; nearly all actives have a fitted effect of over 55% in size
#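 K18 P301L tau (15 uM + 0.24 uM Alexa 594-tagged), heparin 20 uM, NaOAc pH 7, 6 h 37 C; ThT 30 uM, 1 h RT, ex 450/em 510 nm.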
# The depositor's hits bear a star; u = inconclusive; x = no result given; [ ] = dose if it differs, or a comment. Unless noted, calls follow the shape of the dose curve; as a rule, active = well fitted curve in the direction sought with a large enough effect; inconclusive = small, poorly fitted or top-dose-only effect, or another doubt; inactive = no such curve, though single readings can be large; an effect the other way counts as inactive or inconclusive. Unless noted, % is scaled to controls: 0 for no effect and ±100 for the full control effect.
SMILES,Tau fibril FP,Tau fluor counter,Coupling enz,Sfp inh,Tau ThT inhib
COc1cccc(NC(=O)C2CCN(S(=O)(=O)c3cccc4nonc34)CC2)c1,-1%,-22%,x,x,-16%
COc1ccc(OC)c(-n2c(N)c(C(=O)NCC3CCCO3)c3nc4ccccc4nc32)c1 (centres undefined),4%,-16%,-6,-3%,-10%
COC(=O)CN1C(=O)C(O)(c2c(C)[nH]c3ccccc23)c2ccccc21 (centres undefined),2%,6%,x,x,4%
COc1ccc(C)cc1N(C)C(=O)c1sc2nc3n(c(=O)c2c1C)CCCCC3,-10%,-20%,x,x,-7%
O=C(O)c1ccccc1SC1CC(=O)N(c2cccc3ccccc23)C1=O (centres undefined),6%,-10%,6,16µM*,x
CCOc1cc(/C=C2/C(=O)ON=C2C)cc(Br)c1O,x,x,-12,-28%,x
COc1ccc(C2CC(c3cccs3)=NN2S(C)(=O)=O)cc1 (centres undefined),-1%,-7%,0,21%,-5%
CCOc1ccc(C(=O)Nc2ccc3nc(N(CC)CC)cc(C)c3c2)cc1,9%,16µM*[quencher],x,x,u
COc1ccc(C[C@H]2CN3C(=NC[C@H]3Cc3ccccc3)N2CCNC(=O)c2ccc(C)c(Br)c2)cc1,1%,10%,1,50µM*,-17%
COc1ccc(NC(=S)NCc2ccc(S(N)(=O)=O)cc2)c(OC)c1,3%,-8%,0,32µM*,-5%
N[C@@H](Cn1ccc(=O)n(Cc2ccccc2C(=O)O)c1=O)C(=O)O,0%,-3%,0,56µM*,-5%
COc1ccc(OC)c(NC(=O)CSc2ncc3c(n2)-c2ccccc2N(C)S3(=O)=O)c1,4%,-26%,x,x,-1%
CC/C(C)=N\N=C\c1c(O)n(CC)c2cc(C3=NNC(=O)CC3)ccc12,-9%,-23%,-9,-2%,16µM*
N#CC1=C(N)C2=CCCC[C@H]2[C@H](c2cccc(F)c2)C1(C#N)C#N,u,-30%,-1,10%,u
COCCn1c(=O)c(-c2cn(C)c3ccccc23)nc2cnc(Oc3ccccc3)nc21,x,x,-4,20%,x
O=C(N/N=C/c1cccnc1)c1ccccc1OCc1ccc(Br)cc1,4%,8%,-38*,u,-2%
COc1ccc(C(=O)NC(=S)Nc2ccc([N+](=O)[O-])cc2C)cc1OC,-4%,-22%,-1,56µM*,u
O=C(CCNc1ccc(Cc2ccncc2)cc1)c1cccc([N+](=O)[O-])c1,u,16µM*[quencher],2,13%,u
CCN(CC)C(=O)c1c(NC(=O)c2ccccc2)sc(C)c1C,9%,-5%,1,-1%,-9%
CSC1=C(C#N)C(c2ccccc2)C(C(C)=O)=C(C)N1 (centres undefined),-1%,10%,1,19%,9%
COc1cc(C(=S)N2CCOCC2)cc(OC)c1OC(=O)Cc1ccc(F)cc1,-12%,-11%,2,45µM*,-12%
COc1ccc(S(=O)(=O)CCC(=O)Nc2cc(C)ccc2OC)cc1,-3%,-5%,-5,50µM*,3%
N#CCc1ccc(NC(=O)/C=C/c2ccc([N+](=O)[O-])o2)cc1,u,-29%,-6,u,11µM*
CCCCCCCCCCOc1cc(OCCCCCCCCCC)cc(N(CC(=O)O)CC(=O)O)c1,x,x,6,-7%,x
Cc1ccc2c(c1)c(=O)c(S(=O)(=O)c1ccc(C)c(C)c1)cn2CC(=O)Nc1ccccc1,u,-16%,x,x,1%
SMILES,Tau fibril FP,Tau fluor counter,Coupling enz,Sfp inh,Tau ThT inhib
COc1ccc(-c2[nH]c(-c3cccc(OC)c3)nc2SCC(=O)Nc2ccc3c(c2)OCO3)cc1,7%,6.3µM*[quencher],x,x,u
COc1cc(/C=N/NC(=S)NC2CC3CC2C2C=CCC32)ccc1O (centres undefined),13%,11µM*[quencher],0,24%,u
Cc1cccc(NC(=S)NNC(=O)COc2ccc(Cl)cc2Cl)c1,-3%,u,8,u,u
CCSC1=N/C(=C\c2ccc(C(=O)O)cc2)C(=O)S1,-9%,-3%,2,u,-10%
COC(=O)[C@@]1(Cc2ccccc2)[C@H]2c3cc(C(=O)N4CCCC4)n(CCN4CNCC4=O)c3C[C@H]2CN1C(=O)c1ccccc1,3%,-1%,3,8%,4%
COc1ccc2c(c1)OC1(O)COc3cc(OC)c(OC)cc3C1=C2 (centres undefined),u,u,-5,-4%,5.6µM*
CNc1nc(C(=O)O)nc(N2CCOCC2)n1,-2%,-2%,-1,56µM*,-12%
CCOC(=O)c1ccc(N2C(=O)c3[nH]nc(-c4ccc(C)cc4)c3C2c2ccc(O)c(OCC)c2)cc1 (centres undefined),u,u,x,x,0%
O=S(=O)(Nc1ccc(F)cc1F)c1ccc(-n2cccn2)cc1,-3%,-9%,x,x,2%
COc1cc(S(=O)(=O)NCCc2c(C)[nH]c3ccc(C)cc23)ccc1Br,u,14µM*[quencher],x,x,u
Cc1nc2sc(C(c3ccco3)N3CCN(C(c4ccccc4)c4ccccc4)CC3)c(O)n2n1 (centres undefined),-2%,6%,-4,7.9µM*,10%
COc1cc(CNc2ccc3c(c2)CCC3)cc(OC)c1O,0%,u,-4,40µM*,u
COc1ccc(-[n+]2c(C)cc(/C=C3\Sc4ccccc4N3C)cc2C)cc1,0%,-12%,-13,20µM*,u
COc1ccc(C(=O)/C=C/c2ccc(O)cc2)c(O)c1CC=C(C)C,u,16µM*[quencher],0,14%,25µM*
CCCCn1c(C)cc2c(c1=O)C1O[C@](c3ccsc3)(Cc3cc(OC)c(OC)cc31)O2,x,x,-5,-9%,x
CC(=O)C1=C(C)NC(SCC(=O)Nc2nccs2)=C(C#N)C1c1ccccc1Cl (centres undefined),7%,-15%,-4,-29%,-7%
Cc1cc(C)n(-c2ccc(N3CCOCC3)nn2)n1,5%,4%,-1,-6%,3%
O=C1c2ccccc2NC(c2ccc(-c3cccc([N+](=O)[O-])c3)o2)N1O (centres undefined),11%,-22%,0,3%,u
CCOc1ccc(C(=O)c2ccc(O)c(O)c2O)cc1,u,u,-3,50µM*,22µM*
CC[n+]1c(/C=C2\Sc3ccccc3N2C)ccc2cccc(C)c21,u,28%,6,u,20µM*
O=C(COc1ccc([N+](=O)[O-])cc1)N1CCC(c2nc3ccccc3s2)CC1,5%,-16%,x,x,-19%
C=CCc1cccc(C2C(C)CCC3C(=O)N4C(Cc5c([nH]c6ccccc56)C4c4cc(OC)c(OC)c(OC)c4)C(=O)N32)c1 (centres undefined),0%[11.6 µM],u,-1,10%,-14%[11.5 µM]
CCN1C(C(=O)c2ccccc2)=C(OC(=O)COc2ccc(C)cc2)c2ccccc2S1(=O)=O,4%,-12%,x,x,u
